Most compounds without a hit are left out; they make up all but 3.1% or so of the library.
TDP1 block: TDP1 (human) enzyme inhibition | Q9NUW8 | 350,000 compounds, 0.28% hits | Potency, µM (titrated, usually from 130 µM), for the others: at the highest dose activity change, negative = inhibition, usual class: inhibitors | AID 485290 | recombinant TDP1, AlphaScreen DNA substrate cleavage; note: % is set by controls: 0 for no effect and ±100 for the full control effect; nearly all actives have a fitted effect of over 40% in size
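Recombinant human Tdp1 (E. coli-expressed, 1 nM final) preincubated with compounds 15 min at room temperature, then 5'-biotin/3'-phosphotyrosine-FITC DNA substrate (15 nM final) added for 5 min. AlphaScreen beads (10 ug/ml final) added 10 min; cleavage lowers signal.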
VDR inhibitor: inhibitors of human vitamin D receptor. VDR-SRC2-3 peptide fluorescence polarization, 2 h. Potency, µM, for inactives: max response, negative = inhibition, most hits filed as inhibitors. 400,000 compounds, 0.93% hits. AID 504847; note: % is set by controls: 0 for no effect and ±100 for the full control effect
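The screen uses fluorescence polarization to detect compounds that interfere with recruitment of the SRC2-3 coactivator peptide to VDR; plates are read after 2 h at room temperature.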
S-ASM inh: inhibitors of human secretory acid sphingomyelinase | P17405 | 340,000 compounds, 0.006% hits | AID 504937 | Potency, µM (top dose mostly 57.5 µM), for the others: at the top dose activity change, negative = inhibition, actives largely listed as inhibitors | placental ASM, HMU-PC fluorogenic substrate, 60 min
Target sequence (P17405 47-631 limits assumed): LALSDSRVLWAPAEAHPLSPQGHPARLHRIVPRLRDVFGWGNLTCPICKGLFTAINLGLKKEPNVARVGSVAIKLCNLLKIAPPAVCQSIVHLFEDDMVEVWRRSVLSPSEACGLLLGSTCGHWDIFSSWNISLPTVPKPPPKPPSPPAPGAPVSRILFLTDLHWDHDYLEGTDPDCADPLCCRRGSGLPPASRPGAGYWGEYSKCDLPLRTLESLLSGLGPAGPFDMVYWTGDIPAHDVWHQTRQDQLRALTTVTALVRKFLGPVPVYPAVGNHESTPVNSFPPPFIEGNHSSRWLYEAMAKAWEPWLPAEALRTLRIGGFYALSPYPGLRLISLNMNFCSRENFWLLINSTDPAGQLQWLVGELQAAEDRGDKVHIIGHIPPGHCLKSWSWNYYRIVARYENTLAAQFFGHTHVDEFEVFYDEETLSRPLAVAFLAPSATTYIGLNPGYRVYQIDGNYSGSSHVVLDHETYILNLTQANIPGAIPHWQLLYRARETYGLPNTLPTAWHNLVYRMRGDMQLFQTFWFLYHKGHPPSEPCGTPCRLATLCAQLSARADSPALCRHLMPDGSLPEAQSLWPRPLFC
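Fluorogenic HMU-PC substrate (9 uM final) is turned over by placental ASM in 60 min at 37 C after a 10 min compound preincubation. Reaction ended by alkaline stop (pH 10), with fluorescence read at 386/447 nm.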
Tb PFK block: T. brucei PFK enzyme inhibition; O15648; T. brucei PFK, ADP-Glo luminescence; Potency, µM (highest dose often 57.5 µM), for inactives: at the top dose activity, negative = inhibition, most hits filed as inhibitors; 330,000 compounds, 0.17% hits; AID 485367;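 note: 0% = uninhibited 1x PFK enzyme wells and -100% = no-enzyme wells; nearly all actives have a fitted effect of over 60% in size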
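ADP-Glo luminescence quantified ADP after 45 min at room temperature, with 1.25 nM T. brucei PFK, 0.1 mM ATP and 0.5 mM fructose-6-phosphate in pH 8.0 TEA buffer. qHTS titrations up to 57 µM; curves classified by quality.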
Pin1 inhibitor: inhibitors of human Pin1; Potency, µM (titrated, usually from 115 µM), for inactives: at the top dose activity, negative = inhibition, most hits filed as inhibitors; 390,000 compounds, 0.009% hits; Pin1 FP peptide displacement, HiFluor488, 10 min; active = well fitted inhibition curve with a large enough effect in the polarisation, with a control signal flat, not every such curve was filed as active; inconclusive = small, poorly fitted or top-dose-only effect, or effect the other way, or a change in a side signal; inactive = no such curve, though single readings can be large or run the other way; the % refers to the polarisation; note: % is set by controls: 0 for no effect and ±100 for the full control effect
Target sequence (Q13526 whole entry, looked up): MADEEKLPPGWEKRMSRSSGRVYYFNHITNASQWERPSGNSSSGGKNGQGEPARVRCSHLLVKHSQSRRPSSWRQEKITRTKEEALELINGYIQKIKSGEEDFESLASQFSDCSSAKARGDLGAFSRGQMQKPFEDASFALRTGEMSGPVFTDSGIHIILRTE
PLK1 PBD block: inhibitors of human PLK1 polo-box domain binding. AID 720504. P53350. Potency, µM, for the others: max response, negative = inhibition, hits mostly inhibitors. Plk1 PBD binding of FITC phosphopeptide, fluorescence polarization. 360,000 compounds, 2.8% hits; note: series mostly up to about 57 µM; % is set by controls: 0 for no effect and ±100 for the full control effect; nearly all actives have a fitted effect of over 65% in size
TbPYK confirm: Trypanosoma brucei pyruvate kinase inhibition, cherry-pick confirmation; Potency, µM (titrated, usually from 76.9 µM), without a hit: at the highest dose activity change, negative = inhibition, actives largely listed as inhibitors; recombinant TbPYK, Kinase-Glo ATP luminescence; shares compounds with PLK1 PBD block; 890 compounds, 67% hits; note: % is set by controls: 0 for no effect and ±100 for the full control effect; nearly all actives have a fitted effect of over 70% in size
TbPYK ADP-Glo: TbPYK inhibition, orthogonal confirmation. recombinant TbPYK, ADP-Glo luminescence, 60 min. 890 compounds, 62% hits. Potency, µM (series often up to 76.9 µM), for the others: at the highest dose activity change, negative = inhibition, most hits filed as inhibitors. shares compounds with PLK1 PBD block; note: % is set by controls: 0 for no effect and ±100 for the full control effect; nearly all actives have a fitted effect of over 75% in size
Numbers without * were called inactive. Unless noted, calls come from the whole dose curve; as a rule, active = well fitted curve in the direction sought with a large enough effect; inconclusive = small, poorly fitted or top-dose-only effect, or another doubt; inactive = no such curve, though single readings can be large; an effect the other way counts as inactive or inconclusive. Potency is the fitted concentration of half-maximal effect.

What do the screens show for `CCOc1cc2c(c3c1C(c1ccccc1)N(S(=O)(=O)c1ccc(C)cc1)C3)C(=O)C=CC2=O` (stereo not drawn)?
PLK1 PBD block: inconclusive; TbPYK confirm: 1.6µM*; TbPYK ADP-Glo: 2.8µM*

Results for O=C1ON=C(c2ccc([N+](=O)[O-])cc2)/C1=C/c1ccccc1O ?
VDR inhibitor: 79µM*; S-ASM inh: -1%; Tb PFK block: 3%; Pin1 inhibitor: -6%; PLK1 PBD block: 1.7µM*; TbPYK confirm: inconclusive; TbPYK ADP-Glo: -28%

Results for Cc1ccc(NC(=O)NC(=O)CN2CCN(c3ccc(O)cc3)CC2)c(C)c1 ?
TDP1 block: 6%; VDR inhibitor: -8%; S-ASM inh: -2%; Tb PFK block: -16%; Pin1 inhibitor: inconclusive; PLK1 PBD block: -8%; TbPYK confirm: 11µM*; TbPYK ADP-Glo: 5.6µM*

How did COc1cc2[nH]c(=O)n(Cc3ccc(C(=O)N4CCN(c5cc(Cl)ccc5C)CC4)cc3)c(=O)c2cc1OC do in these assays?
TDP1 block: 9%; VDR inhibitor: -12%; Pin1 inhibitor: 5%

Results for O=C1C=C(NCCc2cc(Br)c(O)c(Br)c2)C(=O)c2ncccc21 ?
VDR inhibitor: 32µM*; S-ASM inh: 0%; Pin1 inhibitor: inconclusive; PLK1 PBD block: 2.7µM*; TbPYK confirm: 11µM*; TbPYK ADP-Glo: 16µM*

What do the screens show for `COCCn1ccc2c(OCC(=O)Nc3cccc(OC)c3)cccc2c1=O`?
TDP1 block: -3%; VDR inhibitor: -7%; Pin1 inhibitor: 0%

How did c1ccc2sc(SN3CCOCC3)nc2c1 do in these assays?
TDP1 block: 7%; VDR inhibitor: inconclusive; S-ASM inh: 0%; Tb PFK block: 0%; Pin1 inhibitor: 4%; PLK1 PBD block: 21µM*; TbPYK confirm: 28µM*; TbPYK ADP-Glo: 35µM*

What do the screens show for `Cc1cccc(N2C(=O)CC(SC(=Nc3ccccc3)Nc3ccccc3)C2=O)c1` (stereo not drawn)?
TDP1 block: 5%; VDR inhibitor: 8%; S-ASM inh: inconclusive; Tb PFK block: -2%; Pin1 inhibitor: 3%; PLK1 PBD block: 0%

Results for NC(=O)CSc1nnc(-c2cccc(S(=O)(=O)N3CCOCC3)c2)n1C1CCCCCC1 ?
TDP1 block: -1%; VDR inhibitor: inconclusive; S-ASM inh: -1%; Tb PFK block: 1%; Pin1 inhibitor: 10%; PLK1 PBD block: 3µM*; TbPYK confirm: -13%; TbPYK ADP-Glo: -19%

How did CCCCn1nnnc1C1(C)CCC(=O)N1CCCn1ccnc1 (stereo not drawn) do in these assays?
PLK1 PBD block: 6µM*; TbPYK confirm: 14µM*; TbPYK ADP-Glo: 35µM*

What do the screens show for `CCOC(=O)CNC(=O)CSc1nnc(-c2ccccc2)n1Cc1ccco1`?
TDP1 block: -10%; VDR inhibitor: 11%; S-ASM inh: 2%; Tb PFK block: -18%; Pin1 inhibitor: 0%; PLK1 PBD block: -9%; TbPYK confirm: 2.2µM*; TbPYK ADP-Glo: 1.4µM*

Results for Cc1ccc(NC(=O)c2sccc2C)nc1 ?
TDP1 block: -1%; VDR inhibitor: 5%; S-ASM inh: 0%; Tb PFK block: -27%; Pin1 inhibitor: -1%; PLK1 PBD block: 5%; TbPYK confirm: inconclusive; TbPYK ADP-Glo: 1%

How did CC1(C)Cc2c(c(N3CCOCC3)nc3sc(C(=O)N4CCCCC4)c(N)c23)CO1 do in these assays?
TDP1 block: 0%; VDR inhibitor: inconclusive; S-ASM inh: 271%; Tb PFK block: 8%; Pin1 inhibitor: 9%; PLK1 PBD block: inconclusive; TbPYK confirm: 0.4µM*; TbPYK ADP-Glo: 2.5µM*

What do the screens show for `COc1ccc(-c2cc(-c3ccccc3)nc3c2COc2ccc(F)cc2-3)cc1`?
TDP1 block: -1%; VDR inhibitor: 26%; Pin1 inhibitor: 62%

What do the screens show for `Cc1ccc(CNC(=O)c2ccc(Cn3c(SCc4ccc(F)cc4)nc4cccnc43)cc2)o1`?
TDP1 block: 4%; VDR inhibitor: -11%; Pin1 inhibitor: 69%

What do the screens show for `O=C(Cn1nnc2ccccc21)NCc1ccccc1`?
TDP1 block: -4%; VDR inhibitor: 9%; S-ASM inh: 3%; Tb PFK block: 3%; Pin1 inhibitor: 0%; PLK1 PBD block: -9%

How did CC(C)Oc1ccc(CNC(=O)Cn2nc(N3CCN(c4ccccc4)CC3)ccc2=O)cc1 do in these assays?
TDP1 block: 5%; VDR inhibitor: 7%; Pin1 inhibitor: -2%

Results for COc1ccccc1N(C(C)=O)C1=C(Cl)C(=O)c2ccccc2C1=O ?
PLK1 PBD block: 3µM*; TbPYK confirm: -100%; TbPYK ADP-Glo: 0.79µM*

Results for CCOC(=O)CCc1c(C)nc(SCCCn2c(=O)[nH]c3ccccc32)c(C#N)c1C ?
TDP1 block: 7%; VDR inhibitor: 7%; S-ASM inh: -5%; Tb PFK block: -23%; Pin1 inhibitor: inconclusive; PLK1 PBD block: -16%; TbPYK confirm: 5.6µM*; TbPYK ADP-Glo: 14µM*

How did CC(=O)N[C@H]1CSSC[C@@H](C(=O)N2CCC[C@H]2C(=O)N2CCC[C@H]2C(=O)N[C@@H](CCCCN)C(=O)N[C@@H](CC(=O)O)C(N)=O)NC(=O)CNC(=O)[C@H](Cc2c[nH]c3ccccc23)NC(=O)[C@H](CCCNC(=N)N)NC(=O)[C@@H](Cc2ccc3ccccc3c2)NC(=O)[C@H](Cc2cnc[nH]2)NC(=O)[C@H](CCC(=O)O)NC1=O do in these assays?
TDP1 block: 17%; VDR inhibitor: -2%

Results for Oc1ccc(Cl)cc1C1C=C(c2ccc3c(c2)OCO3)NC(c2ccc(Cl)cc2)N1 (stereo not drawn) ?
TDP1 block: 2%; VDR inhibitor: inconclusive; Pin1 inhibitor: 31%

What do the screens show for `Cc1cccc(OCCCCNCc2ccccc2)c1`?
TDP1 block: -5%; VDR inhibitor: -1%; S-ASM inh: 4%; Tb PFK block: -10%; Pin1 inhibitor: -2%; PLK1 PBD block: -9%
